# About 8,800 targets were measured; listed, in parts, are those with a hit and a random draw of the rest. About 0.5% of all pairs of compound and target were hits. A number with no mark means an inactive call.
# Compound: CN1CC[C@H](c2c(O)cc(O)c3c(=O)cc(-c4ccccc4Cl)oc23)[C@H](O)C1 [alvocidib]
# Experiment: log2 fold change, soluble protein after heating vs DMSO (PISA); higher = thermal stabilisation; K562 lysate, 10 uM; active = over 0.2 and 3.5 SD of the protein, either way, in both replicates (recomputed)
# How it was run: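 Soluble protein was defined as the supernatant remaining after 21,000xg for 90 min, following pooling of heated aliquots and adjustment to 0.5% NP-40 at 4°C. Before that, crude K562 extract at 1 mg/mL protein in PBS pH 7.4 with 1 mM MgCl2 was treated with 10 μM compound for 30 min and heated for 3 min across 48°C-58°C. Quantification used TMTpro 16plex LC-MS/MS with channel sums equalised, and values are log-two fold changes in thermal stability relative to solvent controls from duplicates.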
# Chain of UniProt Q86T24 (Q86T24 whole entry, looked up): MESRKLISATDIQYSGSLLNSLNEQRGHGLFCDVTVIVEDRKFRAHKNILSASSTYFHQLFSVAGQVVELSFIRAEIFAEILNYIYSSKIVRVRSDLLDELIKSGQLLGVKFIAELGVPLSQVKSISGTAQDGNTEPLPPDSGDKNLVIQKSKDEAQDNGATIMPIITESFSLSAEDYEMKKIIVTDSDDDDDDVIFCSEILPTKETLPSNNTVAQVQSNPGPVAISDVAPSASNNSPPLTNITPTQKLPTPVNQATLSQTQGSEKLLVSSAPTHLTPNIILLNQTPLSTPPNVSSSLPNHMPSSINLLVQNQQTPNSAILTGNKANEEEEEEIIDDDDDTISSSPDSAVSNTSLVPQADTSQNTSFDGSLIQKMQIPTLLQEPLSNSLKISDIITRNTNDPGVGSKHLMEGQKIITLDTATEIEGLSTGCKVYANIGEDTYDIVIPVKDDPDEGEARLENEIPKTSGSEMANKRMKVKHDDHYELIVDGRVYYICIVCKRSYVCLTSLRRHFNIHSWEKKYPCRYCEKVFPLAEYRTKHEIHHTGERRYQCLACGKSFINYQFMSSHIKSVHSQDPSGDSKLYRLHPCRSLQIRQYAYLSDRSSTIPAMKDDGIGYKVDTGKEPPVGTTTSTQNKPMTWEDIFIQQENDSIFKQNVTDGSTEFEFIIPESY
# Chain of UniProt O15014 (O15014 whole entry, looked up): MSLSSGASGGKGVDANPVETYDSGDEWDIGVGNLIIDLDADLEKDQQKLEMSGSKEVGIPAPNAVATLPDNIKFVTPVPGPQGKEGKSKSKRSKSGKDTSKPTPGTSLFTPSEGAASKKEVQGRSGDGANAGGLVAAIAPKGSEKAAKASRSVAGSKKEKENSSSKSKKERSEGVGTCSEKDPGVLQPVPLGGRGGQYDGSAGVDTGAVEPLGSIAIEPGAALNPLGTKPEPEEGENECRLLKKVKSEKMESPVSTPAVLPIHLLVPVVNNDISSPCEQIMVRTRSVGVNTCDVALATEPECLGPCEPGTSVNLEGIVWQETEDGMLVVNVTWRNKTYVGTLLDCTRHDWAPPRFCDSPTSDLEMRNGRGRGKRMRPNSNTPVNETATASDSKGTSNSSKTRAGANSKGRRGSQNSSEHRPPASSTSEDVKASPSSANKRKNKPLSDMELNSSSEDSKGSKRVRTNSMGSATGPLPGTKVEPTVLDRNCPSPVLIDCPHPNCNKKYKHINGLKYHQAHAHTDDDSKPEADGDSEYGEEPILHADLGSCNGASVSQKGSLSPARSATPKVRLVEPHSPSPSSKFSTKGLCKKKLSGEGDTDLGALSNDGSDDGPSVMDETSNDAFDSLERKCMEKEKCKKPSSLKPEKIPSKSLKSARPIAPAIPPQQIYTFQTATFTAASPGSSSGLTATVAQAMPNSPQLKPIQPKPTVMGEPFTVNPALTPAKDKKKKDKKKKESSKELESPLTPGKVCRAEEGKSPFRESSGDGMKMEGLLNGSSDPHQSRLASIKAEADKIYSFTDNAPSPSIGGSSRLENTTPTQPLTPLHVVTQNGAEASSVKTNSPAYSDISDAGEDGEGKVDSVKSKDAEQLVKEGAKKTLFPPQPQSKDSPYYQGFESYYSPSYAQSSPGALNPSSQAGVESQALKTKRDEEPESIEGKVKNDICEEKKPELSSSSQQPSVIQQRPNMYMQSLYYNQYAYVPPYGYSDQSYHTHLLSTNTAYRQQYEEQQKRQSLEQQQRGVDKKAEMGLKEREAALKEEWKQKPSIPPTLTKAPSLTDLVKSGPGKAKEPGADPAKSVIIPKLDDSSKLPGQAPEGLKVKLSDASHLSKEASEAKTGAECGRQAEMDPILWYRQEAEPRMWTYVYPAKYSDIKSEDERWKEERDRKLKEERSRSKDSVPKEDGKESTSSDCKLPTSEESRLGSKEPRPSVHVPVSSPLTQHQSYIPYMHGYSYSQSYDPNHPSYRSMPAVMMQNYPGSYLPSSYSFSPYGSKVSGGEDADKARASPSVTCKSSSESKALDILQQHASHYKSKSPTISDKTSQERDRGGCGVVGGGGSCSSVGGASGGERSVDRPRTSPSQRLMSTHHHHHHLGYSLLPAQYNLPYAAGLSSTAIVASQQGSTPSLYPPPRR
# Chain of UniProt Q9UK41 (Q9UK41 whole entry, looked up): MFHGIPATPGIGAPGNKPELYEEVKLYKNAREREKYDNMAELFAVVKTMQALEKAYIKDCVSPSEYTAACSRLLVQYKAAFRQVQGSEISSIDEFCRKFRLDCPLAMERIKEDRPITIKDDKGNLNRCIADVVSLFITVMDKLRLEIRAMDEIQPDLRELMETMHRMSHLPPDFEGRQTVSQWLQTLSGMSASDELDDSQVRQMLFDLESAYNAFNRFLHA
# Chain of UniProt A8MPS7 (A8MPS7 whole entry, looked up): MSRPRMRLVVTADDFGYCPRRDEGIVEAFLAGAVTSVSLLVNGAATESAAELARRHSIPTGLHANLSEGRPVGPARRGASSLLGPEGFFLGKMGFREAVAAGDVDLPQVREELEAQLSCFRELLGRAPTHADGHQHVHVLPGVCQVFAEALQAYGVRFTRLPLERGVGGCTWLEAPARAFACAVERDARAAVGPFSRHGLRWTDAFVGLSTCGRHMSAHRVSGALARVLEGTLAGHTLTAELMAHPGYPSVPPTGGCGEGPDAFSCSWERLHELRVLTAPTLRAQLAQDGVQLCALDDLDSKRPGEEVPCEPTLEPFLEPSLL
# Chain of UniProt O43379 (O43379 whole entry, looked up): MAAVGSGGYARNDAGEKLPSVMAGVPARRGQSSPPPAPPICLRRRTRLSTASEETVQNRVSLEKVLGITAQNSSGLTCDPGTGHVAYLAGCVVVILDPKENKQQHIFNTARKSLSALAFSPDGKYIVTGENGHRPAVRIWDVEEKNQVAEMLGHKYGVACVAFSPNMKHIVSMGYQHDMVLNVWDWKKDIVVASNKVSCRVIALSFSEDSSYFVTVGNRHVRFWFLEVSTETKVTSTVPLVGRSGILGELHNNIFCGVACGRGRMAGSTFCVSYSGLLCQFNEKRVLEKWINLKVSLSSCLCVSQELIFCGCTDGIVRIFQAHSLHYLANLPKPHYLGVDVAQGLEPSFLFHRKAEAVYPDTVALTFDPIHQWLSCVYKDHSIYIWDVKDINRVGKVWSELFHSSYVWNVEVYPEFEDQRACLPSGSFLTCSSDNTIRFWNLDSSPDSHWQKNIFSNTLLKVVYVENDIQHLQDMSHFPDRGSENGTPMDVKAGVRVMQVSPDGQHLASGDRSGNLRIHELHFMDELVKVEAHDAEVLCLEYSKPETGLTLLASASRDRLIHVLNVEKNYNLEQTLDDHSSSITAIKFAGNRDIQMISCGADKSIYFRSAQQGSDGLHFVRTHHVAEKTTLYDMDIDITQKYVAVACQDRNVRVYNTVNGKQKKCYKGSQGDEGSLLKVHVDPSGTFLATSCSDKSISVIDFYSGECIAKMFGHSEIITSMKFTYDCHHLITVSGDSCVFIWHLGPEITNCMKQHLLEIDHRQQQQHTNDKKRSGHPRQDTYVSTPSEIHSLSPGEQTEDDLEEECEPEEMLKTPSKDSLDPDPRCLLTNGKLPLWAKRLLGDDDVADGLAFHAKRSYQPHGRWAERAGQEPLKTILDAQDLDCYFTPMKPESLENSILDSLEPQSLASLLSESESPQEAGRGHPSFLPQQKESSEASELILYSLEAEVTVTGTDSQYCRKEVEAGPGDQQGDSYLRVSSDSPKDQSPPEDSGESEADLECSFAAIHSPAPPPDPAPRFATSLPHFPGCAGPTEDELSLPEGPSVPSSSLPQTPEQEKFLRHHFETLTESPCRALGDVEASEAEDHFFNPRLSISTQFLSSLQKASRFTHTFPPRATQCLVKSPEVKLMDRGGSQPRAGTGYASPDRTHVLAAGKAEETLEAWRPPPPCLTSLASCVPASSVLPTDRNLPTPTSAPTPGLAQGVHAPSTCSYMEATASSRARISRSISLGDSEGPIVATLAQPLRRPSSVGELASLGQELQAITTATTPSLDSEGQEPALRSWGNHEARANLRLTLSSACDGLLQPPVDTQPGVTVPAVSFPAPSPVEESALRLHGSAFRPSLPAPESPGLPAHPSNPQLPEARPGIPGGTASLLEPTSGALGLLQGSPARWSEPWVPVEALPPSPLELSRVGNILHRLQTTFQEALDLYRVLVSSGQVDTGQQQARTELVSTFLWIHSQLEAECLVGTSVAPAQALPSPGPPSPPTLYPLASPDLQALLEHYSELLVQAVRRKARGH
# Chain of UniProt O75152 (O75152 whole entry, looked up): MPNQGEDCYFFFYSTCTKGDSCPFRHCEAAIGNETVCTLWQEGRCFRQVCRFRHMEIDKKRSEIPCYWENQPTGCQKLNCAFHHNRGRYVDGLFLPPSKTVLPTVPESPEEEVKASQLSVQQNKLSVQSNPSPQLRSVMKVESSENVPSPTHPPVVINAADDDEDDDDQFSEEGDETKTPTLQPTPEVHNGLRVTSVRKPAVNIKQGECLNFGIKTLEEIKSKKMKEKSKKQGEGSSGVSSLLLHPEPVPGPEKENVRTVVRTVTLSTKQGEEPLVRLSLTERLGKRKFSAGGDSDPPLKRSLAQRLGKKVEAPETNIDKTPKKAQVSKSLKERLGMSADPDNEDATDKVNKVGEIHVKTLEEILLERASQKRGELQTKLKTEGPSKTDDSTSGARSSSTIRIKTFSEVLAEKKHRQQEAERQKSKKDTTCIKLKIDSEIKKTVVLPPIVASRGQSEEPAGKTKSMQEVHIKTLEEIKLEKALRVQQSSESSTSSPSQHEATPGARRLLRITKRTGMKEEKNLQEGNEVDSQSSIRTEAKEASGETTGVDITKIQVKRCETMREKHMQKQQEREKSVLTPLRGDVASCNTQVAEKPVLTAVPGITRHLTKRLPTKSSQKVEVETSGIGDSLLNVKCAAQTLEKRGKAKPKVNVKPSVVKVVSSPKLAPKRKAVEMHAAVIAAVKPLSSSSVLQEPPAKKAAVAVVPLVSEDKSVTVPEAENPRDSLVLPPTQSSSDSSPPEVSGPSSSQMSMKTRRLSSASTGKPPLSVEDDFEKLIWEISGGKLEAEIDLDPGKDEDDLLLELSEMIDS
row,Target,log2 fold change
1,YES1 (UniProt P07947),-0.065
2,XAB2 (UniProt Q9HCS7),-0.003
3,VCPIP1 (UniProt Q96JH7),-0.049
4,ZC3H13 (UniProt Q5T200),-0.063
5,ZNF609 (UniProt O15014),-0.028
6,ZC3H11A (UniProt O75152),0.098
7,VPS28 (UniProt Q9UK41),-0.018
8,ZMYM4 (UniProt Q5VZL5),-0.071
9,ZNF217 (UniProt O75362),-0.144
10,YDJC (UniProt A8MPS7),-0.039
11,XPNPEP1 isoform 3 (UniProt Q9NQW7),-0.018
12,USP9X (UniProt Q93008),-0.009
13,UQCRC2 (UniProt P22695),-0.005
14,WRB (UniProt O00258),-0.022
15,ZBTB33 (UniProt Q86T24),-0.028
16,WDR62 isoform 4 (UniProt O43379),0.018
17,XPO6 (UniProt Q96QU8),-0.058
18,VPS35L (UniProt Q7Z3J2),0
19,YEATS4 (UniProt O95619),0.105
20,YWHAQ (UniProt P27348),0.16
21,VRK1 (UniProt Q99986),0.385 (active)
22,ZC3HC1 (UniProt Q86WB0),0.049
23,USP3 (UniProt Q9Y6I4),0.002

# — the supplement of paper PMC10849652
